# Data published in ChEMBL document CHEMBL4513146, “CO-ADD screening of Karazin Kharkiv National University (Ukraine) compounds”.
# Measured potencies and affinities stand elsewhere.
# What was measured:
# Staphylococcus aureus = details: Concentration 32 ug.mL-1;; ASSAY_TEST Inhibition of Bacterial Growth; detection method Absorption (OD600); MEDIA CAMHB; plate type 384well; NBS; CORNING #3640; time 18 hr
# Escherichia coli = details: Concentration 32 ug.mL-1;; ASSAY_TEST Inhibition of Bacterial Growth; detection method Absorption (OD600); MEDIA CAMHB; plate type 384well; NBS; CORNING #3640; time 18 hr
Compound,Inhibition (Staphylococcus aureus),Inhibition (Escherichia coli)
O=C(Cn1nc2c(N3CCOCC3)nccn2c1=O)NCc1ccc(C(F)(F)F)cc1,3.92%,-9.55%
Cc1c(Cl)cccc1-n1ccn2c(SCC(=O)c3c[nH]c4ccccc34)nnc2c1=O,-2.75%,-4.84%
CSc1ccc(-c2noc(Cn3nc4ccc(-c5ccccc5)nn4c3=O)n2)cc1,3.45%,0.55%
COc1ccccc1-n1ccn2c(SCc3cc(C)ccc3C)nnc2c1=O,12.05%,-5.03%
COc1cccc(-n2ccn3c(SCC(=O)Nc4ccccc4Cl)nnc3c2=O)c1,11.46%,-4.64%
COC(=O)c1cccc(NC(=O)Cn2nc3c(Oc4ccccc4)nccn3c2=O)c1,3.03%,-4.6%
O=C(Cn1nc2c(SCc3ccccc3)nccn2c1=O)NC1CCCC1,-2.71%,0.2%
CCCc1nnc2c(=O)n(CC(=O)N3CCCc4ccccc43)c3ccccc3n12,2.88%,-3.24%
Cc1cccc(Oc2nccn3c(=O)n(CC(=O)Nc4cccc(C(F)(F)F)c4)nc23)c1C,4.71%,-4.64%
CCc1ccccc1NC(=O)CSc1nnc2ccc(C(=O)Nc3cccc(F)c3)cn12,19.17%,1.35%
CCCCn1c(=O)c2sccc2n2c(=O)n(CC(=O)N(C)c3ccccc3)nc12,-8.63%,-12.98%
CCc1cccc(C)c1NC(=O)Cn1nc2ccc(SCc3ccc(Cl)cc3)nn2c1=O,-4.43%,-10.21%
COc1cccc(CNC(=O)CSc2nnc3c(=O)n(-c4ccc(C)c(C)c4)ccn23)c1OC,3.35%,-0.9%
O=C(Cn1nc2ccc(SC3CCCCC3)nn2c1=O)Nc1ccc2c(c1)CCC2,4.8%,-2.69%
Cc1nnc2c(=O)n(CC(=O)Nc3ccccc3Br)c3ccccc3n12,16.36%,5.04%
CC(C)c1nnc2c(SCC(=O)Nc3ccc(Br)cc3F)nc3ccccc3n12,6.04%,-1.36%
Cc1ccccc1CN(c1cccc(F)c1)S(=O)(=O)c1ccc2nncn2c1,-9.31%,-3.51%
Cc1ccc(C)c(Cn2nc3c(=O)n(-c4ccc(C)c(C)c4)ccn3c2=O)c1,6.02%,-6.59%
Cc1cc(Br)ccc1NC(=O)Cn1nc2c(Sc3ccccc3)nccn2c1=O,4.58%,-5.92%
COc1ccc(N(Cc2cccc(Cl)c2)S(=O)(=O)c2ccc3nnc(C)n3c2)cc1,13.9%,0.81%
CCCCOc1ccc(-c2cc3c4nnc(SCC(=O)Nc5ccc(F)cc5)n4ccn3n2)cc1,2.53%,-6.79%
O=S(=O)(c1cccn2c(SCc3c(F)cccc3Cl)nnc12)N1CCCC1,5.67%,0.4%
COc1ccccc1-n1ccn2c(SCC(=O)Nc3ccc(F)cc3F)nnc2c1=O,-4.28%,0.2%
CCOc1ccc(NC(=O)Cn2nc3ccc(Sc4cccc(F)c4)nn3c2=O)cc1,2.36%,-8.51%

Compound,Inhibition (Staphylococcus aureus),Inhibition (Escherichia coli)
COc1ccc(NC(=O)Cn2nc3c(Sc4ccccc4)nccn3c2=O)cc1OC,-8.9%,-5.11%
COc1ccccc1-n1ccn2c(SCC(=O)Nc3ccc4c(c3)OCO4)nnc2c1=O,7.67%,-8.08%
CCOC(=O)c1ccc(NC(=O)Cn2nc3c4cc(-c5ccc(C)cc5)nn4ccn3c2=O)cc1,-5.61%,-8.93%
Cc1c(Cl)cccc1-n1ccn2c(=O)n(Cc3ccc(Cl)cc3)nc2c1=O,9.17%,-7.56%
COC(=O)c1ccccc1NC(=O)Cn1nc2c3cc(-c4ccc(OC)cc4)nn3ccn2c1=O,11.07%,4.87%
CCCCOc1ccc(-c2cc3c4nnc(SCC(=O)Nc5ccc(C)c(C)c5)n4ccn3n2)cc1,10.66%,-4.59%
Cc1nnc2c(=O)n(CC(=O)Nc3ccc(F)cc3F)c3ccccc3n12,10.56%,-0.32%
Cc1ccc(-n2ccn3c(=O)n(Cc4cccc(F)c4)nc3c2=O)cc1C,-0.24%,-8.8%
O=C(Cn1nc2nc(Nc3ccc(F)cc3)ccn2c1=O)NCC1CCCO1 (centres undefined),2.52%,-9.11%
COc1ccccc1-n1ccn2c(SCC(=O)Nc3ccc(C)cc3C)nnc2c1=O,14.03%,-4.75%
COc1cccc(Sc2nc3ccccc3n3c(=O)n(CC(=O)Nc4cc(C)cc(C)c4)nc23)c1,0.14%,3.24%
Cc1oc(-c2cccc(Cl)c2)nc1CSc1nc2ccccc2n2c(C(C)C)nnc12,3.52%,-2.96%
CSc1cccc(NC(=O)Cn2nc3c(SC4CCCCC4)nccn3c2=O)c1,-5.93%,-5.86%
C=Cc1ccc(CSc2nnc3c(=O)n(-c4ccc(Br)cc4)ccn23)cc1,2.47%,-8.25%
CC(C)c1ccc(NC(=O)Cn2nc3c(N4CCCC4)nccn3c2=O)cc1,2.8%,-0.46%
CCc1nnc2c(SCC(=O)Nc3cccc(OC)c3)nc3ccccc3n12,0.35%,-7.16%
CCCN(C)c1nccn2c(=O)n(CC(=O)Nc3ccc(C#N)cc3)nc12,14.04%,-2.47%
CCOc1ccc(C(=O)CSc2nnc3c(=O)n(-c4ccc(OCC)cc4)ccn23)cc1,18.9%,1.24%
CCOc1ccc(-n2ccn3c(SCC(=O)NCc4ccc(Cl)cc4)nnc3c2=O)cc1,4.19%,3.75%
CCc1nnc2c(=O)n(CC(=O)Nc3cc(Cl)ccc3Cl)c3ccccc3n12,1.29%,-5.86%
O=c1n(Cc2nc(-c3ccc(F)cc3)no2)nc2ccc(-c3ccccc3)nn12,3.21%,-3.67%
CSc1ccc(CNC(=O)Cn2nc3c(N4CCOCC4)nccn3c2=O)cc1,19.42%,-0.45%
CSc1ccc(CNC(=O)Cn2nc3c(N4CC(C)CC(C)C4)nccn3c2=O)cc1 (centres undefined),11.21%,0.68%
Cc1ccc(NC(=O)CSc2nc3ccccc3n3c(C)nnc23)c(Br)c1,15.19%,-2.51%

Compound,Inhibition (Staphylococcus aureus),Inhibition (Escherichia coli)
O=C(Cn1nc2c(Oc3ccccc3)nccn2c1=O)Nc1ccc(F)cc1F,6.01%,-8.04%
Cc1ccc(-c2cc3c4nn(CC(=O)Nc5ccc6c(c5)OCO6)c(=O)n4ccn3n2)cc1C,-8.73%,-12.23%
COC(=O)c1ccc(NC(=O)Cn2nc3c4cc(-c5ccc(Cl)cc5)nn4ccn3c2=O)cc1,1.97%,4.04%
CC(C)NC(=O)Cn1nc2nc(Nc3ccc(F)cc3)ccn2c1=O,8.74%,-2.64%
Cc1cccc(C)c1NC(=O)CSc1nc2ccccc2n2c(C)nnc12,11.69%,-4.17%
COc1ccc(-c2cc3c4nn(CC(=O)Nc5cccc(C)c5)c(=O)n4ccn3n2)cc1,1.22%,-1.93%
COc1ccc(-c2cc3c4nn(CC(=O)Nc5ccc(OC)c(Cl)c5)c(=O)n4ccn3n2)cc1,-2.49%,-6.71%
Cc1ccc(-n2ccn3c(SCC(=O)Nc4ccc5c(c4)OCCO5)nnc3c2=O)cc1C,6.11%,-5.98%
O=c1c2sccc2n2c(SCc3cccc(C(F)(F)F)c3)nnc2n1Cc1ccc(F)cc1,9.81%,-1.38%
Cc1cccc(Sc2nccn3c(=O)n(CC(=O)N4CCN(c5ccc(F)cc5)CC4)nc23)c1,-10.95%,-6.75%
Cc1ccc(-c2ccc3nn(CC(=O)Nc4ccc(Br)cc4F)c(=O)n3n2)cc1,3.77%,-3%
CCOc1ccc(-n2ccn3c(SC(CC)C(=O)Nc4cc(F)ccc4F)nnc3c2=O)cc1 (centres undefined),7.7%,-0.34%
CCOc1ccc(NC(=O)Cn2nc3c4cc(-c5ccc(C)c(C)c5)nn4ccn3c2=O)cc1,-9.23%,1.9%
Cc1ccc(NC(=O)CSc2nnc3c(=O)n(-c4ccc(C)c(C)c4)ccn23)c(Cl)c1,11.19%,-1.65%
Cc1ccc(Sc2nccn3c(=O)n(CC(=O)Nc4ccc(Br)cc4C)nc23)c(C)c1,-15.15%,-16.85%
O=C(Cn1nc2c3sc(N4CCCC4)nc3ncn2c1=O)Nc1ccccc1Cl,4.77%,-9.42%
COc1ccc(N(Cc2cccc(OC)c2)S(=O)(=O)c2ccc3nnc(C)n3c2)cc1,-9.05%,0.15%
Cc1cccc(NC(=O)Cn2nc3ccc(-c4ccc(Cl)cc4)nn3c2=O)c1,7.34%,-1.37%
CC(C)c1ccc(N(Cc2ccccc2)S(=O)(=O)c2cccn3cnnc23)cc1,5.98%,-8.68%
COc1cccc(CN(c2ccc(F)c(F)c2)S(=O)(=O)c2ccc3nnc(C)n3c2)c1,7.3%,-2.88%
CC(C)CCn1c(=O)c2sccc2n2c(=O)n(CC(=O)NC(C)C)nc12,-2.24%,-10.46%
Cc1ccc(NC(=O)Cn2c(=O)c3nnc(C)n3c3ccccc32)cc1F,11.98%,-4.13%
COc1cccc(CNC(=O)CSc2nnc3c4cc(-c5cc(C)ccc5C)nn4ccn23)c1OC,5.75%,-5.6%
COc1ccccc1-n1ccn2c(SCC(=O)NCc3ccc(Cl)cc3)nnc2c1=O,12.53%,-3.51%
